A number with no mark means an inactive call. Inconclusive results are not listed. A call without a number means that no potency is given here. The source made the active and inactive calls. Calls follow the shape of the dose curve; as a rule, active = well fitted curve in the direction sought with a large enough effect; inconclusive = small, poorly fitted or top-dose-only effect, or another doubt; inactive = no such curve, though single readings can be large; an effect the other way counts as inactive or inconclusive.
Columns and labels:
[1] = system: Zika virus NS2B-NS3 protease (unlinked); test: Optimization of GU AMC qHTS for Zika virus inhibitors: Unlinked NS2B-NS3 protease assay (AID 1347151); also: nearly all actives have a fitted effect of over 80% in size; also: potency is read from the fitted curve at half-maximal effect
In short: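 Noncovalent NS2B hydrophilic domain–NS3 protease complex (25 nM final) in 10 mM Tris-HCl pH 8.0, 0.01% Tween 20; AMC substrate, room temperature 15 min (~20% conversion); fluorescence change normalized, 4-parameter Hill fit.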

[2] = system: Zika virus NS2B-NS3 protease; test: Primary screen GU AMC qHTS for Zika virus inhibitors (AID 1347154); also: nearly all actives have a fitted effect of over 70% in size
In short: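 Unlinked Zika NS2B hydrophilic domain–NS3 protease complex at 25 nM in 10 mM Tris-HCl pH 8.0, 0.01% Tween 20, with an AMC peptide substrate. Fluorescence change (340/450 nm) over 15 min at room temperature, normalized to controls, fitted to 4-parameter Hill.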

[3] = biological target: Lysine-specific demethylase 5B (Homo sapiens) (UniProt Q9UGL1); test: Optimization screen for KDM5B Histone Demethylases FDH coupled qHTS against the LOPAC library (AID 1347166); also: potency is read from the fitted curve at half-maximal effect
Sequence of Lysine-specific demethylase 5B (Homo sapiens) (Q9UGL1 whole entry, looked up): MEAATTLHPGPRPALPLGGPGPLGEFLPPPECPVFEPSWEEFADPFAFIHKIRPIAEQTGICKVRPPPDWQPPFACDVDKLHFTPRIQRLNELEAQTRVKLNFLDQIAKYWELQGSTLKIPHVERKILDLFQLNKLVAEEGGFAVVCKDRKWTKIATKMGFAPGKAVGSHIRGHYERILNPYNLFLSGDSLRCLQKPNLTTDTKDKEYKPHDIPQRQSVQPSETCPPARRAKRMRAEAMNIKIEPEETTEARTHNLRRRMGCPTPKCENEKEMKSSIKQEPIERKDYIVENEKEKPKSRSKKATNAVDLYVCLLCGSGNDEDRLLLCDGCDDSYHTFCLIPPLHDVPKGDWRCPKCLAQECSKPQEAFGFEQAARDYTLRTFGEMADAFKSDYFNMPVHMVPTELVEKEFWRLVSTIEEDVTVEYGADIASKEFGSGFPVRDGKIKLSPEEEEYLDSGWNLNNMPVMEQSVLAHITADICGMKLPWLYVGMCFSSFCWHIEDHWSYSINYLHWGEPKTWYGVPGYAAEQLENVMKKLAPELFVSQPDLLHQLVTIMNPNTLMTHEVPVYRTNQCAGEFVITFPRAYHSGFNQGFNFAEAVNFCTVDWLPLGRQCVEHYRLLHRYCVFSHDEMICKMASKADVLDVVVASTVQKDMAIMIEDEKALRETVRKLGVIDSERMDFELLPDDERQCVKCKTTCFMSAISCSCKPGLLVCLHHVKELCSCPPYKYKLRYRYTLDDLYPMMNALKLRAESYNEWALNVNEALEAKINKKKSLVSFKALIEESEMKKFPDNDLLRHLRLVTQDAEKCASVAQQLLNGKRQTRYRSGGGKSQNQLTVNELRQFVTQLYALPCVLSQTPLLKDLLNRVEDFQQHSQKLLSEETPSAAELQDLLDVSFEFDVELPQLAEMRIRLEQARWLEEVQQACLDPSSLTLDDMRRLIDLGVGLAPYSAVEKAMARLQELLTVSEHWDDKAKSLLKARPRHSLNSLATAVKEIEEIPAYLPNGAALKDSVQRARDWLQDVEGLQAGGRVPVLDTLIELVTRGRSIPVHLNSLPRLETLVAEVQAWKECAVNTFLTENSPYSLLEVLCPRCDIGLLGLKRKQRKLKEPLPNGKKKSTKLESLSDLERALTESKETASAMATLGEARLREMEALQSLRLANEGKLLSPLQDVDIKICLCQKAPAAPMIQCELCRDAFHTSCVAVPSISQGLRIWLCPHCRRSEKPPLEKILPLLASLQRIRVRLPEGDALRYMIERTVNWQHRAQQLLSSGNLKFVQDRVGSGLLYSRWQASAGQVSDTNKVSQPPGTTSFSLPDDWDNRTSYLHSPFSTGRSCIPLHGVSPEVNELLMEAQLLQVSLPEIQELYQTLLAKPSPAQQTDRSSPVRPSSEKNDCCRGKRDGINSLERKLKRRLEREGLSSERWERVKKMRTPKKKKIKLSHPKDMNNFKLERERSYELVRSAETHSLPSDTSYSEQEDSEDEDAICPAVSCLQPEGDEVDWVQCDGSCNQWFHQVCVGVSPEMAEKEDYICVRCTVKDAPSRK
In short: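 KDM5BDeltaAP (200nM final) preincubated 10 min with compound, then 12.5uM H3K4Me3, 25uM a-ketoglutarate, ascorbate, Fe(II), NAD+ and FDH added; 50mM HEPES pH 7.5, 0.01% Tween-20. NADH fluorescence (340/450 nm) change over 30 min, room temperature.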

[4] = qHTS to identify inhibitors of the type 1 interferon - major histocompatibility complex class I in skeletal muscle: primary screen against the NCATS LOPAC collection (AID 1347405);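 also: lytic HiBiT luminescence reporting HLA-B protein level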; also: potency is read from the fitted curve at half-maximal effect
In short: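 Immortalized human C25cl48 myoblasts with HiBiT knocked into endogenous HLA-B*08:01 were stimulated with 4.0 ng/ml IFN-beta and given compounds in a 7-point, 1:4.3 titration from 46 uM final; after 24 hrs, lytic HiBiT luminescence was read.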

[5] = qHTS to identify inhibitors of the type 1 interferon - major histocompatibility complex class I in skeletal muscle: primary screen against the NCATS Pharmaceutical Collection (AID 1347407);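 also: luminescence of HiBiT knocked into endogenous HLA-B as interferon-induced MHC class I level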; also: potency is read from the fitted curve at half-maximal effect
In short: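 Immortalized human myoblasts (C25cl48) with HiBiT knocked into endogenous HLA-B*08:01 were stimulated with 4.0 ng/ml IFN-beta and treated with compounds ([…] top 46 uM) for 24 hrs at 37 C. HiBiT lytic luminescence read.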

[6] = qHTS for inhibitors of adenylyl cyclases using a fission yeast platform: a pilot screen against the NCATS LOPAC library (AID 1347410)
In short: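 S. pombe CHP2027 (AC9-GNAS-PDE4D2) carrying PKA-repressed fbp1-GFP, incubated 18 h at 30C in EMM with LOPAC compounds at up to 57 uM. GFP gain-of-signal read by laser scanning cytometry; DMSO negative control.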

[7] = biological target: Protein phosphatase 1D (Homo sapiens) (UniProt O15297); test: RapidFire Mass Spectrometry qHTS Assay for Modulators of WT P53-Induced Phosphatase 1 (WIP1) (AID 1347424);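 also: amount of dephosphorylated VEPPL-S-QETFS peptide product formed by WIP1; series mostly up to about 63 µM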
Sequence of Protein phosphatase 1D (Homo sapiens) (O15297 whole entry, looked up): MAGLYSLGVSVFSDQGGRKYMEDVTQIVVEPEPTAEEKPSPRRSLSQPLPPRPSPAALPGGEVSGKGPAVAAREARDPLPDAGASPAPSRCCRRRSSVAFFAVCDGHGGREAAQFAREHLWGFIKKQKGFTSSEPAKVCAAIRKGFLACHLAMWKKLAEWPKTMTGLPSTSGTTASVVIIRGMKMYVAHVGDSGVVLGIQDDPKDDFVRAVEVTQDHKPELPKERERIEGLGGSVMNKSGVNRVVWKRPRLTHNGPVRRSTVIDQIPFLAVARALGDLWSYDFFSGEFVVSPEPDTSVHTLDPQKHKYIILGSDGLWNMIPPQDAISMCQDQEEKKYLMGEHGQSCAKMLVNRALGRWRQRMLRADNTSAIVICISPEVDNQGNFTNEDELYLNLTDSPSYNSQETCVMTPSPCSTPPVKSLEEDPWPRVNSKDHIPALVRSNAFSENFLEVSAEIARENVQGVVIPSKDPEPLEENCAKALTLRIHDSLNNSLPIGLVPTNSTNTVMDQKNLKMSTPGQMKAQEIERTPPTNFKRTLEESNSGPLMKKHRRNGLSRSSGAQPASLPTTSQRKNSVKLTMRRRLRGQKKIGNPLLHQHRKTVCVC
In short: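 10 nM WIP1 preincubated with compounds 1 hr at room temperature in pH 7.5 Tris buffer with 30 mM MgCl2, 1 mM TCEP; 2 uM VEPPL-pS-QETFS phosphopeptide for 5 min, formic acid quench; dephosphorylated product quantified by RapidFire MS against labelled standard.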

[8] = biological target: Protein phosphatase 1D (Homo sapiens) (UniProt O15297); test: Rhodamine-PBP qHTS Assay for Modulators of WT P53-Induced Phosphatase 1 (WIP1) (AID 1347425)
In short: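 WIP1 (5 nM final) was preincubated with compound for 1 hour at room temperature. It then dephosphorylated 10 uM VEPPL-pS-QETFS peptide in Tris-HCl pH 7.5 with 30 mM MgCl2. Released Pi was detected by 10 uM Rh-PBP fluorescence (ex 525/em 598 nm) read at 1-min intervals for 11 min, as delta f1 - f0.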

[9] = Validation qHTS assay for inhibitors of Activation Induced Cytidine Deaminase (AID): UDG Counterscreen signal (AID 1347427)
In short: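 Counterscreen read of UDG activity (2 U/mL, 4/3x) in the FRET deamination format with AID (1 uM, 4/3x), DJC20/DJC23 substrates (250 nM, 4x), 4 h at room temperature. NaOH stop, fluorescence at 560 ex/665 em.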

[10] = biological target: Single-stranded DNA cytosine deaminase (Homo sapiens) (UniProt Q9GZX7); test: Validation qHTS assay for inhibitors of Activation Induced Cytidine Deaminase (AID): AID signal (AID 1347429)
Sequence of Single-stranded DNA cytosine deaminase (Homo sapiens) (Q9GZX7 whole entry, looked up): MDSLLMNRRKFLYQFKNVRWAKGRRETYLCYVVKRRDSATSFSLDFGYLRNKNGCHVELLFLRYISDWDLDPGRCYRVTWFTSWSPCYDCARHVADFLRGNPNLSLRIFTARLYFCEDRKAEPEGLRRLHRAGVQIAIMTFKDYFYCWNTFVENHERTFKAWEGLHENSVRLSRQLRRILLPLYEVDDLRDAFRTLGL
In short: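 AID and UDG were combined and compounds added at final up to 114 uM, then DJC20/DJC23 FRET substrate was added for 4 hr at room temperature. NaOH was then added for 30 min before fluorescence was read at 540/590 nm.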

[11] = qHTS to identify inhibitors of the type 1 interferon - major histocompatibility complex class I in skeletal muscle: primary screen against the NCATS Mechanism Interrogation Plate v5.0 (MIPE) Libary (AID 1347411); also: nearly all actives have a fitted effect of over 65% in size
In short: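 Immortalized human C25cl48 myoblasts with HiBit knocked into endogenous HLA-B*08:01 were stimulated with 4.0 ng/ml IFN-beta and exposed to compounds (11-point 1:3 titration, top 46 uM final) for 24 hrs at 37 C; HiBiT lytic luminescence measured.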

[12] = system: Zika virus NS2B-NS3 protease (linked construct); test: Confirmatory screen NINDS AMC qHTS for Zika virus inhibitors (AID 1347152);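 also: AMC fluorescence gain from cleaved Bz-Nle-KRR-AMC substrate over 15 min; top concentration of the series differs between compounds; nearly all actives have a fitted effect of over 70% in size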
In short: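 Linked NS2B-NS3 protease, 1 nM, in 10 mM Tris-HCl pH 8.0, 0.01% Tween 20; compounds preincubated 15 min at room temperature. Nle-KRR-AMC 10 microM (Km 18.3 µM); 15-min fluorescence change (340/450 nm) fitted to 4-parameter Hill.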

[13] = system: Zika virus NS2B-NS3 protease (unlinked complex); test: Confirmatory screen GU AMC qHTS for Zika virus inhibitors (AID 1347153); also: nearly all actives have a fitted effect of over 70% in size
In short: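 Unlinked NS2B-NS3 complex (25 nM) in 10 mM Tris-HCl pH 8.0, 0.01% Tween 20 preincubated 15 min with compound, then 10 microM Bz-Nle-KRR-AMC (Km 18.3 µM). Fluorescence change over 15 min, normalized, Hill-fitted.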

[14] = Confirmatory screen NINDS Rhodamine qHTS for Zika virus inhibitors (AID 1347161);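 also: purified Zika NS2B-NS3 protease with linked NS2B cofactor domain and Rhodamine110 peptide substrate; series mostly up to about 110 µM; nearly all actives have a fitted effect of over 60% in size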
In short: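 Kinetic fluorescence (Ex 480 nm, Em 540 nm) over 15 min with 1.5 microM Rhodamine110 peptide and 25 nM linked protease.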

[15] = Vero cells viability qHTS for Zika virus inhibitors (AID 1347167)
In short: (§1)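 Cells seeded at 2.5 x 10^5 cells/mL in DMEM with 4% FBS and attached overnight at 37 degrees C, then exposed to compound for 24 to 48 hours. Viability read as ATP content by CellTiter Glo luminescence.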

[16] = HepG2 cells viability qHTS for Zika virus inhibitors (AID 1347168)
In short: as §1

[17] = Tertiary RLuc qRT-PCR qHTS assay for Zika virus inhibitors (AID 1347169); also: top concentration of the series differs between compounds; nearly all actives have a fitted effect of over 55% in size
In short: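 Vero cells (1,000/well) infected with recombinant ZIKV-RLuc (Cambodian) at MOI 1-2 after compound addition, 48-72 hrs at 37 degrees C. Live-cell Renilla luciferase substrate added; luminescence read after 1-1.5 hrs.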

Row | Compound | Potency [1] | outcome [2] | Potency [3] | Potency [4] | Potency [5] | outcome [6] | Potency [7] | outcome [8] | outcome [9] | Potency [10] | Potency [11] | outcome [12] | outcome [13] | Potency [14] | outcome [15] | outcome [16] | outcome [17]
1 | c1cnc(N2CCN(Cc3ccc4c(c3)OCO4)CC2)nc1 | inactive | inactive | inactive | inactive | inactive | inactive | inactive | inactive | inactive | inactive |  |  |  |  |  |  | 
2 | CC(N=C(NC#N)Nc1ccncc1)C(C)(C)C (centres undefined) | inactive | inactive | inactive | inactive | inactive | inactive | inactive |  | inactive | inactive |  |  |  |  |  |  | 
3 | CCN(CC)CCCN(c1ccccc1)C1Cc2ccccc2C1 |  | inactive | inactive | inactive | inactive | inactive | inactive | inactive | inactive | inactive |  |  |  |  |  |  | 
4 | CCOC(=O)C1=C(C)NC(C)=C(C(=O)OC)C1c1cccc(Cl)c1Cl (centres undefined) | 26.7 µM (active) |  |  |  |  | inactive | inactive |  |  |  |  |  |  |  |  |  | 
5 | COc1cc(Cc2cnc(N)nc2N)cc(OC)c1OC |  | inactive | inactive | inactive | inactive | inactive | inactive | inactive | inactive | inactive |  |  |  |  |  |  | 
6 | CCN(CC)CCOCCOC(=O)C1(c2ccccc2)CCCC1 | inactive | inactive |  | inactive | inactive | inactive | inactive | inactive | inactive | inactive |  |  |  |  |  |  | 
7 | CN(C)CCOC(=O)COc1ccc(Cl)cc1 |  | inactive | inactive | inactive | inactive | inactive | inactive | inactive | inactive | inactive |  |  |  |  |  |  | 
8 | CC(C)(C)c1ccc(C(=O)CCCN2CCC(OC(c3ccccc3)c3ccccc3)CC2)cc1 | inactive |  | inactive |  | inactive | inactive | inactive | inactive | inactive | inactive |  |  |  |  |  |  | 
9 | Nc1nc(N)c2nc(-c3ccccc3)c(N)nc2n1 | inactive |  | 39.8 µM (active) | inactive | inactive | inactive | inactive | inactive | inactive |  |  |  |  |  |  |  | 
10 | OC(CCN1CCCCC1)(c1ccccc1)C1CCCCC1 (centres undefined) | inactive |  | inactive | inactive | inactive | inactive | inactive | inactive | inactive | inactive |  |  |  |  |  |  | 
11 | O=C1NCN(c2ccccc2)C12CCN(CCCC(c1ccc(F)cc1)c1ccc(F)cc1)CC2 | inactive |  | inactive |  | 18.7 µM (active) | inactive | inactive | inactive | inactive | inactive |  |  |  |  |  |  | 
12 | CCCN(CCC)C(=O)C(CCC(=O)O)NC(=O)c1ccccc1 (centres undefined) |  | inactive | inactive | inactive | inactive | inactive | inactive | inactive | inactive | inactive | inactive |  |  |  |  |  | 
13 | CN(C)CC[C@@H](c1ccc(Br)cc1)c1ccccn1 |  | inactive | inactive | inactive | inactive | inactive | inactive | inactive | inactive | inactive |  |  |  |  |  |  | 
14 | CN=C(NC#N)NCCSCc1nc[nH]c1C |  | inactive | inactive | inactive | inactive | inactive | inactive | inactive | inactive | inactive |  |  |  |  |  |  | 
15 | CCN1CCc2nc(N)oc2CC1 |  | inactive | inactive | inactive | inactive | inactive | inactive | inactive | inactive | inactive |  | inactive | inactive | inactive | inactive | inactive | inactive
16 | Cc1ccc(/C(=C\CN2CCCC2)c2ccccn2)cc1 | inactive | inactive | inactive |  |  |  | inactive |  | inactive | inactive |  |  |  |  |  |  | 
17 | CCN(Cc1ccncc1)C(=O)C(CO)c1ccccc1 (centres undefined) |  | inactive | inactive | inactive | inactive | inactive | inactive | inactive | inactive | inactive |  |  |  |  |  |  | 
18 | NC(=O)c1cn(Cc2c(F)cccc2F)nn1 |  | inactive | inactive | inactive | inactive | inactive | inactive | inactive | inactive | inactive |  |  |  |  |  |  | 
19 | CN(C(=O)CCCOc1ccc2[nH]c(=O)ccc2c1)C1CCCCC1 | 26.7 µM (active) |  |  | inactive | inactive | inactive | inactive | inactive | inactive | inactive |  |  |  |  |  |  | 
20 | NC(N)=NC(=O)Cc1c(Cl)cccc1Cl |  | inactive | inactive | inactive | inactive | inactive | inactive | inactive | inactive | inactive |  |  |  |  |  |  | 
21 | CCCNC(C)C(=O)Nc1ccccc1C (centres undefined) |  | inactive | inactive | inactive | inactive | inactive | inactive | inactive | inactive | inactive |  |  |  |  |  |  | 
22 | COc1ccc2c(c1OC)C(=O)O[C@@H]2[C@H]1c2c(cc3c(c2OC)OCO3)CCN1C |  | inactive | inactive | inactive | inactive | inactive | inactive | inactive | inactive | inactive |  |  |  |  |  |  | 
23 | CCOC(=O)c1cnc2c(cnn2CC)c1NN=C(C)C |  | inactive | inactive | inactive | inactive | inactive | inactive | inactive | inactive | inactive |  | inactive | inactive | inactive | inactive | inactive | 
24 | COc1cc(C(=O)OCCCN2CCCN(CCCOC(=O)c3cc(OC)c(OC)c(OC)c3)CC2)cc(OC)c1OC | inactive | inactive | inactive |  |  | inactive | inactive |  | inactive | inactive |  |  |  |  |  |  | 
25 | C[n+]1cc2c3c(ccc2c2ccc4cc5c(cc4c21)OCO5)OCO3 | 5.97 µM (active) | inactive |  | 1.78 µM (active) |  | inactive | inactive |  |  |  |  |  |  |  |  |  | 
